The text below walks through data of PubChem BioAssay (NCI).

About 79,000 compounds went through this panel and 15% of them were active in at least one assay; those are over-represented in the sample as a whole. Unmarked numbers belong to inactive results. The source made the active and inactive calls. Rule as the data show it: active = growth inhibition above about 70%; inactive = the rest.

Assay [1] can be described thus: NCI Yeast Anticancer Drug Screen. Data for the rad50 strain (AID 155).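 Also: 0% = growth of vehicle-only cultures of the same strain.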 To be noted: S. cerevisiae rad50 strain growth inhibition, active compounds read high. The method, boiled down:
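Compounds were tested on a yeast strain with an engineered DNA damage repair alteration; the reported value is growth inhibition normalised to vehicle treatment.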

Assay [2] is described as follows: NCI Yeast Anticancer Drug Screen. Data for the mec2-1 strain (AID 157). To be noted: S. cerevisiae mec2-1 strain, active compounds read high. The method, boiled down: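 Vehicle-treated cultures served as reference for growth inhibition of compound-exposed mec2-1 yeast.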
Assay [3] can be described thus: NCI Yeast Anticancer Drug Screen. Data for the sgs1 mgt1 strain (AID 161).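 Also: 0% = growth of cultures given vehicle only.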 To be noted: S. cerevisiae sgs1 mgt1 strain, active compounds read high. The essentials:
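Read-out: growth inhibition vs vehicle controls. Cells: mutant yeast strain deficient in DNA damage repair.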

A short description of assay [4]: NCI Yeast Anticancer Drug Screen. Data for the cln2 rad14 strain (AID 165).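 Also: 0% = growth equal to vehicle treated cultures.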 To be noted: S. cerevisiae cln2 rad14 strain, active compounds read high. The method, boiled down: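 Each compound was tested on cln2 rad14 yeast. Inhibition of growth was calculated against vehicle-exposed controls.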
A short description of assay [5]: NCI Yeast Anticancer Drug Screen. Data for the bub3 strain (AID 167). To be noted: S. cerevisiae bub3 mutant strain, active compounds read high. The method, boiled down: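 Growth of a checkpoint-deficient yeast mutant is measured after compound exposure. Values represent inhibition relative to vehicle.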
Assay [6] can be described thus: NCI Yeast Anticancer Drug Screen. Data for the mlh1 rad18 strain (AID 175). To be noted: S. cerevisiae mlh1 rad18 strain growth inhibition, active compounds read high. The method, boiled down: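 Vehicle-treated cultures served as the reference for growth inhibition in a yeast strain carrying DNA damage repair alterations exposed to each compound.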
Setting [7] is: at 5.0 µM (retest, dose inferred, filed as 0.5).
[8] abbreviates: at 50.0 µM (retest, dose inferred, filed as 5.0).

For the compound `CS/C(=N\N=C(/C)c1ccccn1)N1CCN(c2ccccn2)CC1`, the growth inhibition in assay [1] (setting [7]) is 1%; in assay [1] (setting [8]), 22%; in assay [1] (at 50.0 µM) it was 98.1% (active); in assay [2] (setting [7]) it was -1%; in assay [2] (setting [8]), 14%; in assay [2] (at 50.0 µM), 82.2% (active). The growth inhibition in assay [3] (setting [7]) was -1%; in assay [3] (setting [8]), 96% (active); in assay [3] (at 50.0 µM), 98.6% (active); in assay [4] (setting [7]) it was -5%; in assay [4] (setting [8]) it was 84% (active); in assay [4] (at 50.0 µM), 64.2%. For the same compound, the growth inhibition in assay [5] (setting [7]) is -7%; in assay [5] (setting [8]), 94% (active); in assay [5] (at 50.0 µM) it was 91.2% (active); in assay [6] (setting [7]), -8%; in assay [6] (setting [8]), 98% (active); in assay [6] (at 50.0 µM), 87.5% (active).

For the compound `[Cl][Sn]([CH2][CH2][Sn]([Cl])([c]1ccccc1)[c]1ccccc1)([c]1ccccc1)[c]1ccccc1`, the growth inhibition in assay [1] (setting [7]) is 99% (active); in assay [1] (setting [8]), 98% (active); in assay [1] (at 50.0 µM), 94.5% (active); in assay [2] (setting [7]) it was 99% (active); in assay [2] (setting [8]) it was 97% (active); in assay [2] (at 50.0 µM) it was 92.2% (active). For the same compound, the growth inhibition was 99% (active) in assay [3] (setting [7]); 97% (active) in assay [3] (setting [8]); 95.2% (active) in assay [3] (at 50.0 µM); 97% (active) in assay [4] (setting [7]); 96% (active) in assay [4] (setting [8]); 87.5% (active) in assay [4] (at 50.0 µM). In addition, the growth inhibition in assay [5] (setting [7]) is 96% (active); in assay [5] (setting [8]), 98% (active); in assay [5] (at 50.0 µM), 90.9% (active); in assay [6] (setting [7]) it was 99% (active); in assay [6] (setting [8]), 98% (active); in assay [6] (at 50.0 µM), 94.2% (active).

As for `O=C(O)C(Br)C(Br)C(=O)Nc1ccc(Cl)c(Cl)c1` (stereo not given), the growth inhibition in assay [1] (setting [7]) was 91% (active); in assay [1] (setting [8]), 99% (active); in assay [1] (at 50.0 µM) it was 96.3% (active); in assay [2] (setting [7]), 52%; in assay [2] (setting [8]), 99% (active); in assay [2] (at 50.0 µM) it was 98.1% (active). The growth inhibition in assay [3] (setting [7]) is 85% (active); in assay [3] (setting [8]), 99% (active); in assay [3] (at 50.0 µM) it was 96.8% (active); in assay [4] (setting [7]), 25%; in assay [4] (setting [8]), 99% (active); in assay [4] (at 50.0 µM) it was 84.7% (active). For the same compound, the growth inhibition was 96% (active) in assay [5] (setting [7]); 100% (active) in assay [5] (setting [8]); 98.8% (active) in assay [5] (at 50.0 µM); 48% in assay [6] (setting [7]); 99% (active) in assay [6] (setting [8]); 96% (active) in assay [6] (at 50.0 µM).

Regarding `N#CC(C#N)=c1c2nsnc2c(=C(C#N)C#N)c2nsnc12`, the growth inhibition in assay [1] (setting [7]) is 71% (active); in assay [1] (setting [8]), 88% (active); in assay [1] (at 50.0 µM) it was -9.1%; in assay [2] (setting [7]), 19%; in assay [2] (setting [8]), 82% (active); in assay [2] (at 50.0 µM), -1.6%. Moreover, the growth inhibition is 52% in assay [3] (setting [7]); 90% (active) in assay [3] (setting [8]); -9.75% in assay [3] (at 50.0 µM); 55% in assay [4] (setting [7]); 83% (active) in assay [4] (setting [8]); -47.7% in assay [4] (at 50.0 µM). The growth inhibition in assay [5] (setting [7]) was 60%; in assay [5] (setting [8]), 91% (active); in assay [5] (at 50.0 µM), -14.2%; in assay [6] (setting [7]), 36%; in assay [6] (setting [8]), 87% (active); in assay [6] (at 50.0 µM) it was 7.45%.

On to `O=C(n1c2ccccc2c2n[nH]c(=S)nc21)C(F)(F)F`, for which the growth inhibition in assay [1] (setting [7]) is 1%; in assay [1] (setting [8]) it was -6%; in assay [1] (at 50.0 µM), 82.7% (active); in assay [2] (setting [7]), 0%; in assay [2] (setting [8]), -2%; in assay [2] (at 50.0 µM), 39.1%. The growth inhibition in assay [3] (setting [7]) was -3%; in assay [3] (setting [8]), -2%; in assay [3] (at 50.0 µM) it was 83.5% (active); in assay [4] (setting [7]) it was -2%; in assay [4] (setting [8]) it was -2%; in assay [4] (at 50.0 µM), 25.3%. The growth inhibition was 3% in assay [5] (setting [7]); -1% in assay [5] (setting [8]); 52.8% in assay [5] (at 50.0 µM); -5% in assay [6] (setting [7]); 0% in assay [6] (setting [8]); 89.3% (active) in assay [6] (at 50.0 µM).

For the compound `O=[N+]([O-])c1ccc(CCCCc2ccc([N+](=O)[O-])cc2)cc1`, the growth inhibition in assay [1] (setting [7]) was -5%; in assay [1] (setting [8]), -8%; in assay [1] (at 50.0 µM) it was -6.1%; in assay [2] (setting [7]), 3%; in assay [2] (setting [8]), -18%; in assay [2] (at 50.0 µM) it was 3%. The growth inhibition is 2% in assay [3] (setting [7]); -9% in assay [3] (setting [8]); -1.8% in assay [3] (at 50.0 µM); -2% in assay [4] (setting [7]); -10% in assay [4] (setting [8]); -59.9% in assay [4] (at 50.0 µM). For the same compound, the growth inhibition was 13% in assay [5] (setting [7]); 21% in assay [5] (setting [8]); 7.35% in assay [5] (at 50.0 µM); -10% in assay [6] (setting [7]); -16% in assay [6] (setting [8]); 29% in assay [6] (at 50.0 µM).

With `CC1=C(C(=O)Nc2cccc(Cl)c2)C(c2ccc([N+](=O)[O-])cc2)C(C(=O)Nc2cccc(Cl)c2)=C(C)N1`, the growth inhibition in assay [1] (setting [7]) was 44%; in assay [1] (setting [8]), 44%; in assay [1] (at 50.0 µM), 57.9%; in assay [2] (setting [7]), 52%; in assay [2] (setting [8]) it was 52%; in assay [2] (at 50.0 µM), 81.8% (active). Besides, the growth inhibition was 34% in assay [3] (setting [7]); 34% in assay [3] (setting [8]); 65% in assay [3] (at 50.0 µM); 32% in assay [4] (setting [7]); 32% in assay [4] (setting [8]); 79.5% (active) in assay [4] (at 50.0 µM). For the same compound, the growth inhibition was 49% in assay [5] (setting [7]); 49% in assay [5] (setting [8]); 74.7% (active) in assay [5] (at 50.0 µM); 51% in assay [6] (setting [7]); 51% in assay [6] (setting [8]); 61.8% in assay [6] (at 50.0 µM).

Regarding `CS(C)=O.[Cl-].[Cl-].[NH-]CC(O)CN(Cc1ccccc1)CC(O)CN.[Pt]` (stereo not given), the growth inhibition is -15% in assay [1] (setting [7]); 4% in assay [1] (setting [8]); 31.9% in assay [1] (at 50.0 µM); 18% in assay [2] (setting [7]); 20% in assay [2] (setting [8]); 1% in assay [2] (at 50.0 µM). Besides, the growth inhibition in assay [3] (setting [7]) was 2%; in assay [3] (setting [8]), 18%; in assay [3] (at 50.0 µM) it was 17.7%; in assay [4] (setting [7]), 39%; in assay [4] (setting [8]), 14%; in assay [4] (at 50.0 µM), -6.25%. The growth inhibition was -19% in assay [5] (setting [7]); -11% in assay [5] (setting [8]); -5.7% in assay [5] (at 50.0 µM); -13% in assay [6] (setting [7]); -4% in assay [6] (setting [8]); 7.75% in assay [6] (at 50.0 µM).

`CC(=O)CC(C)=NCCN=C(C)CC(C)=O.[Pd]`: the growth inhibition in assay [1] (setting [7]) is -6%; in assay [1] (setting [8]), 61%; in assay [1] (at 50.0 µM), 76% (active); in assay [2] (setting [7]), -1%; in assay [2] (setting [8]), 78% (active); in assay [2] (at 50.0 µM), 67.2%. Moreover, the growth inhibition was 0% in assay [3] (setting [7]); 96% (active) in assay [3] (setting [8]); 94.3% (active) in assay [3] (at 50.0 µM); -5% in assay [4] (setting [7]); 41% in assay [4] (setting [8]); 53% in assay [4] (at 50.0 µM). Moreover, the growth inhibition is -1% in assay [5] (setting [7]); 60% in assay [5] (setting [8]); 76.2% (active) in assay [5] (at 50.0 µM); -9% in assay [6] (setting [7]); 74% (active) in assay [6] (setting [8]); 83.7% (active) in assay [6] (at 50.0 µM).

For `CCCCCCCCCCCC(=O)Oc1c(Cl)c(Cl)c(C#N)c(Cl)c1Cl`, the growth inhibition in assay [1] (setting [7]) is 5%; in assay [1] (setting [8]), 0%; in assay [1] (at 50.0 µM), 70.7% (active); in assay [2] (setting [7]) it was 2%; in assay [2] (setting [8]), 3%; in assay [2] (at 50.0 µM) it was 23.4%. Further, the growth inhibition in assay [3] (setting [7]) was 5%; in assay [3] (setting [8]) it was 7%; in assay [3] (at 50.0 µM), 60.9%; in assay [4] (setting [7]), 12%; in assay [4] (setting [8]), -1%; in assay [4] (at 50.0 µM), 48.6%. For the same compound, the growth inhibition was 1% in assay [5] (setting [7]); -1% in assay [5] (setting [8]); 8.7% in assay [5] (at 50.0 µM); 5% in assay [6] (setting [7]); 13% in assay [6] (setting [8]); 86.7% (active) in assay [6] (at 50.0 µM).
